Test results published in PubChem BioAssay (NCATS).
Inconclusive results are not listed. Entries that show only a call come without a potency. The source made the active and inactive calls. The call rests on the fitted dose curve; in most records, active means well fitted curve in the direction sought with a large enough effect; inconclusive means small, poorly fitted or top-dose-only effect, or another doubt; inactive means no such curve, though single readings can be large; an effect the other way counts as inactive or inconclusive.

Assays:
[1] = target: Aldehyde dehydrogenase, mitochondrial (Homo sapiens) (UniProt P05091); test: qHTS for Inhibitors of the Aldehyde Dehydrogenase Family (ALDH2) Primary screen (AID 2061308); settings: ALDH2 enzyme inhibition qHTS, 1536-well; series mostly up to 56 µM; further: nearly all actives have a fitted effect of over 55% in size
[2] = target: Retinaldehyde dehydrogenase 3 (Homo sapiens) (UniProt P47895); test: qHTS for Inhibitors of the Aldehyde Dehydrogenase Family (ALDH1A3) Confirmatory screens (AID 2061311); settings: ALDH inhibition qHTS; series mostly up to 46 µM; further: nearly all actives have a fitted effect of over 60% in size; further: potency means the concentration at half of the fitted maximal effect
[3] = target: Retinal dehydrogenase 2 (Homo sapiens) (UniProt O94788); test: qHTS for Inhibitors of the Aldehyde Dehydrogenase Family (ALDH1A2) Confirmation screens (AID 2061314); settings: ALDH1A2 enzyme inhibition qHTS confirmation; series mostly up to 45.9 µM; further: potency means the concentration at half of the fitted maximal effect; nearly all actives have a fitted effect of over 65% in size
[4] = target: Aldehyde dehydrogenase 1A1 (Homo sapiens) (UniProt P00352); test: qHTS for Inhibitors of the Aldehyde Dehydrogenase Family (ALDH1A1) Confirmatory screens (AID 2061316); settings: ALDH inhibition qHTS; series mostly up to 47.3 µM; further: nearly all actives have a fitted effect of over 65% in size; further: potency means the concentration at half of the fitted maximal effect
[5] = target: Retinaldehyde dehydrogenase 3 (Homo sapiens) (UniProt P47895); test: qHTS for Inhibitors of the Aldehyde Dehydrogenase Family (ALDH1A3) Primary screen (AID 2061315); settings: ALDH inhibition qHTS; series mostly up to 56 µM

Row | SMILES | Potency [1] | Potency [2] | Potency [3] | Potency [4] | Potency [5]
1 | CC(=O)N1CCN(c2ccc(NCc3cccc(C)c3)cc2)CC1 | inactive | 20.1 µM (active) | 12.7 µM (active) | 12.7 µM (active) | –
2 | Cc1ccc2nc3sc(C(=O)N4CCOCC4)cc3cc2c1 | inactive | 25.2 µM (active) | – | – | inactive
3 | CC(=O)N1CCN(c2ccc(NCc3ccccc3)cc2)CC1 | inactive | 12.7 µM (active) | 11.3 µM (active) | 10.1 µM (active) | –
4 | Cc1ccc(NC(=O)CN2C(=O)N/C(=C\c3ccco3)C2=O)cc1 | inactive | 4.49 µM (active) | – | – | inactive
5 | O=C(O)c1ccc(O)c2ncc(NC3CCNC3)cc12 (configuration not stated) | inactive | inactive | 3.57 µM (active) | inactive | inactive
6 | COc1ccc(CNc2ccc(S(=O)(=O)Nc3nccs3)cc2)cc1O | inactive | 5.65 µM (active) | 6.34 µM (active) | 7.12 µM (active) | inactive
7 | O=C1Nc2ccc(C(=O)c3ccco3)cc2/C1=C/c1cc(Cl)c(O)c(Cl)c1 | inactive | 14.1 µM (active) | 12.6 µM (active) | – | inactive
8 | CC(=O)NC(c1cccs1)c1cc(Br)c2cccnc2c1O (configuration not stated) | inactive | 10.1 µM (active) | – | – | inactive
9 | CC(=O)Nc1sc2c(c1-c1ccc(N3CCN(C(C)=O)CC3)nc1)CCNC2 | inactive | 12.7 µM (active) | 7.98 µM (active) | – | inactive
10 | Cc1occc1-c1ccc2ncnc(NCc3ncc[nH]3)c2c1 | inactive | 4 µM (active) | – | – | inactive
11 | C=CCNc1nnc(-c2cccc3ccccc23)o1 | inactive | 10.1 µM (active) | 8.96 µM (active) | 7.98 µM (active) | –
